# Laboratory results from the supplement of paper PMC4466140.
# Columns and labels:
# Experiment in all cases: SPOT peptide array binding signal intensity (averaged, normalized) (arbitrary units (background-subtracted, floor 0; scale differs between SH3 domains)); higher = stronger binding of the SH3 domain to the peptide
# AgAbp1 = target: AgAbp1
# Method: (§1)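 GST-tagged SH3 domains from S. cerevisiae (Sc), A. gossypii (Ag), C. albicans (Ca) and S. pombe (Sp) were incubated at 10 ug/ml overnight at 4 C on cellulose SPOT membranes carrying 292 synthetic 15-mer peptides mined from the S. cerevisiae proteome (cysteines replaced by serines). Binding was detected with anti-GST antibody, HRP secondary and chemiluminescence, quantified with Genespotter, and reported as normalized spot intensities averaged over biological replicates.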
# AgBbc1 = target: AgBbc1
# Method: as §1
# AgBem1-D1 = target: AgBem1-D1
# Method: as §1
# AgBzz1-D1 = target: AgBzz1-D1
# Method: as §1
# AgBzz1-D2 = target: AgBzz1-D2
# Method: as §1
# AgCyk3 = target: AgCyk3
# Method: as §1
# AgFus1 = target: AgFus1
# Method: as §1
# AgHof1 = target: AgHof1
# Method: as §1
# AgHse1 = target: AgHse1
# Method: as §1
# AgLsb1 = target: AgLsb1
# Method: as §1
# AgLsb4 = target: AgLsb4
# Method: as §1
# AgMyo5 = target: AgMyo5
# Method: as §1
# AgNbp2 = target: AgNbp2
# Method: as §1
# AgRvs167 = target: AgRvs167
# Method: as §1
# AgSho1 = target: AgSho1
# Method: as §1
# AgSla1-D1-D2 = target: AgSla1-D1-D2
# Method: as §1
# AgSla1-D3 = target: AgSla1-D3
# Method: as §1
# CaAbp1-D1 = target: CaAbp1-D1
# Method: as §1
# CaAbp1-D2 = target: CaAbp1-D2
# Method: as §1
# CaBbc1 = target: CaBbc1
# Method: as §1
# CaBem1-D1 = target: CaBem1-D1
# Method: as §1
# CaBzz1-D1 = target: CaBzz1-D1
# Method: as §1
# CaBzz1-D2 = target: CaBzz1-D2
# Method: as §1
# CaCyk3 = target: CaCyk3
# Method: as §1
# CaFus1 = target: CaFus1
# Method: as §1
# CaHof1 = target: CaHof1
# Method: as §1
# CaHse1 = target: CaHse1
# Method: as §1
# CaLsb1 = target: CaLsb1
# Method: as §1
# CaLsb4 = target: CaLsb4
# Method: as §1
# CaMyo5 = target: CaMyo5
# Method: as §1
# CaNbp2 = target: CaNbp2
# Method: as §1
# CaRvs167 = target: CaRvs167
# Method: as §1
# CaRvs167-3 = target: CaRvs167-3
# Method: as §1
# CaSho1 = target: CaSho1
# Method: as §1
# CaSla1-D1-D2 = target: CaSla1-D1-D2
# Method: as §1
# CaSla1-D3 = target: CaSla1-D3
# Method: as §1
# ScAbp1 = target: ScAbp1
# Method: as §1
# ScBbc1 = target: ScBbc1
# Method: as §1
# ScBem1-D1 = target: ScBem1-D1
# Method: as §1
# ScBzz1-D1 = target: ScBzz1-D1
# Method: as §1
# ScBzz1-D2 = target: ScBzz1-D2
# Method: as §1
# ScCyk3 = target: ScCyk3
# Method: as §1
# ScFus1 = target: ScFus1
# Method: as §1
# ScHof1 = target: ScHof1
# Method: as §1
# ScHse1 = target: ScHse1
# Method: as §1
# ScLsb1 = target: ScLsb1
# Method: as §1
# ScLsb2 = target: ScLsb2
# Method: as §1
# ScLsb3 = target: ScLsb3
# Method: as §1
# ScLsb4 = target: ScLsb4
# Method: as §1
# ScMyo3 = target: ScMyo3
# Method: as §1
# ScMyo5 = target: ScMyo5
# Method: as §1
# ScNbp2 = target: ScNbp2
# Method: as §1
# ScPex13 = target: ScPex13
# Method: as §1
# ScRvs167 = target: ScRvs167
# Method: as §1
# ScSho1 = target: ScSho1
# Method: as §1
# ScSla1-D1-D2 = target: ScSla1-D1-D2
# Method: as §1
# ScSla1-D3 = target: ScSla1-D3
# Method: as §1
# SpAbp1-D1 = target: SpAbp1-D1
# Method: as §1
# SpBbc1 = target: SpBbc1
# Method: as §1
# SpBzz1-D1 = target: SpBzz1-D1
# Method: as §1
# SpBzz1-D2 = target: SpBzz1-D2
# Method: as §1
# SpCyk3 = target: SpCyk3
# Method: as §1
# SpHof1 = target: SpHof1
# Method: as §1
# SpHof1-2 = target: SpHof1-2
# Method: as §1
# SpHof1-3 = target: SpHof1-3
# Method: as §1
# SpHse1 = target: SpHse1
# Method: as §1
# SpLsb1 = target: SpLsb1
# Method: as §1
# SpLsb4 = target: SpLsb4
# Method: as §1
# SpMyo1 = target: SpMyo1
# Method: as §1
# SpNbp2 = target: SpNbp2
# Method: as §1
# SpPex13 = target: SpPex13
# Method: as §1
# SpRvs167 = target: SpRvs167
# Method: as §1
# SpSla1-D1-D2 = target: SpSla1-D1-D2
# Method: as §1
# SpSla1-D3 = target: SpSla1-D3
# Method: as §1
binder,measurement,setting,value
RRRRRPHRIERPLSN,SPOT peptide array binding signal intensity,AgAbp1,25
same,SPOT peptide array binding signal intensity,AgBbc1,170
same,SPOT peptide array binding signal intensity,AgBem1-D1,136
same,SPOT peptide array binding signal intensity,AgBzz1-D1,33
same,SPOT peptide array binding signal intensity,AgBzz1-D2,43
same,SPOT peptide array binding signal intensity,AgCyk3,33
same,SPOT peptide array binding signal intensity,AgFus1,322
same,SPOT peptide array binding signal intensity,AgHof1,28.5
same,SPOT peptide array binding signal intensity,AgHse1,833
same,SPOT peptide array binding signal intensity,AgLsb1,4.25
same,SPOT peptide array binding signal intensity,AgLsb4,160
same,SPOT peptide array binding signal intensity,AgMyo5,2.25
same,SPOT peptide array binding signal intensity,AgNbp2,72
same,SPOT peptide array binding signal intensity,AgRvs167,3.17
same,SPOT peptide array binding signal intensity,AgSho1,37.5
same,SPOT peptide array binding signal intensity,AgSla1-D1-D2,354
same,SPOT peptide array binding signal intensity,AgSla1-D3,1
same,SPOT peptide array binding signal intensity,CaAbp1-D1,454
same,SPOT peptide array binding signal intensity,CaAbp1-D2,512
same,SPOT peptide array binding signal intensity,CaBbc1,300
same,SPOT peptide array binding signal intensity,CaBem1-D1,53.5
same,SPOT peptide array binding signal intensity,CaBzz1-D1,96
same,SPOT peptide array binding signal intensity,CaBzz1-D2,34
same,SPOT peptide array binding signal intensity,CaCyk3,147
same,SPOT peptide array binding signal intensity,CaFus1,525
same,SPOT peptide array binding signal intensity,CaHof1,≤ 0
same,SPOT peptide array binding signal intensity,CaHse1,30.5
same,SPOT peptide array binding signal intensity,CaLsb1,1.5
same,SPOT peptide array binding signal intensity,CaLsb4,108
same,SPOT peptide array binding signal intensity,CaMyo5,2
same,SPOT peptide array binding signal intensity,CaNbp2,394
same,SPOT peptide array binding signal intensity,CaRvs167,12
same,SPOT peptide array binding signal intensity,CaRvs167-3,104
same,SPOT peptide array binding signal intensity,CaSho1,674
same,SPOT peptide array binding signal intensity,CaSla1-D1-D2,27
same,SPOT peptide array binding signal intensity,CaSla1-D3,3.5
same,SPOT peptide array binding signal intensity,ScAbp1,16
same,SPOT peptide array binding signal intensity,ScBbc1,124
same,SPOT peptide array binding signal intensity,ScBem1-D1,98
same,SPOT peptide array binding signal intensity,ScBzz1-D1,7.5
same,SPOT peptide array binding signal intensity,ScBzz1-D2,15
same,SPOT peptide array binding signal intensity,ScCyk3,272
same,SPOT peptide array binding signal intensity,ScFus1,396
same,SPOT peptide array binding signal intensity,ScHof1,≤ 0
same,SPOT peptide array binding signal intensity,ScHse1,1290
same,SPOT peptide array binding signal intensity,ScLsb1,11.2
same,SPOT peptide array binding signal intensity,ScLsb2,6
same,SPOT peptide array binding signal intensity,ScLsb3,690
same,SPOT peptide array binding signal intensity,ScLsb4,7.5
same,SPOT peptide array binding signal intensity,ScMyo3,6.5
same,SPOT peptide array binding signal intensity,ScMyo5,3.25
same,SPOT peptide array binding signal intensity,ScNbp2,437
same,SPOT peptide array binding signal intensity,ScPex13,0.5
same,SPOT peptide array binding signal intensity,ScRvs167,29
same,SPOT peptide array binding signal intensity,ScSho1,430
same,SPOT peptide array binding signal intensity,ScSla1-D1-D2,303
same,SPOT peptide array binding signal intensity,ScSla1-D3,11
same,SPOT peptide array binding signal intensity,SpAbp1-D1,143
same,SPOT peptide array binding signal intensity,SpBbc1,7.25
same,SPOT peptide array binding signal intensity,SpBzz1-D1,91
same,SPOT peptide array binding signal intensity,SpBzz1-D2,1.25
same,SPOT peptide array binding signal intensity,SpCyk3,7
same,SPOT peptide array binding signal intensity,SpHof1,217
same,SPOT peptide array binding signal intensity,SpHof1-2,13
same,SPOT peptide array binding signal intensity,SpHof1-3,456
same,SPOT peptide array binding signal intensity,SpHse1,421
same,SPOT peptide array binding signal intensity,SpLsb1,≤ 0
same,SPOT peptide array binding signal intensity,SpLsb4,336
same,SPOT peptide array binding signal intensity,SpMyo1,3
same,SPOT peptide array binding signal intensity,SpNbp2,418
same,SPOT peptide array binding signal intensity,SpPex13,10
same,SPOT peptide array binding signal intensity,SpRvs167,3.83
same,SPOT peptide array binding signal intensity,SpSla1-D1-D2,5
same,SPOT peptide array binding signal intensity,SpSla1-D3,5
